Test systems include SR leukemia; RPMI-8226 leukemia; OVCAR-8 ovarian; OVCAR-5 ovarian; OVCAR-4 ovarian; SK-OV-3 ovarian; IGROV1 ovarian; OVCAR-3 ovarian; HS 578T breast; NCI/ADR-RES ovarian; T-47D breast; BT-549 breast; MDA-MB-435 melanoma; MCF7 breast; HCT-116 colon; HCC-2998 colon; KM12 colon; SW-620 colon.
Holding throughout (experiment): NCI-60 one-dose screen, 48 h (100 = growth as untreated, 0 = no growth, -100 = all killed)
Holding throughout (conditions): 10 µM unless noted

SMILES strings stand for the structures. The panel holds about 83,000 compounds, 20% with a hit somewhere; the sample as a whole holds those more often.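 Single-concentration screen, 48 h exposure, 96-well plates. Endpoint: percent growth. Below 10 = active.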 Unmarked numbers belong to inactive results. Calls of active or inactive are those of the source.

In PubChem BioAssay (NCI) one finds growth data, which are given here for 9 compounds.

In the case of `c1ccc2[nH]c(-c3ccc(Nc4nc(N5CCCCC5)nc(N5CCOCC5)n4)cc3)nc2c1`, the growth was 9.79% (active) in the experiment with SR leukemia; 2.47% (active) in the experiment on RPMI-8226 leukemia; 45.7% in the experiment with OVCAR-8 ovarian; 73.9% in the experiment on OVCAR-5 ovarian; 61.2% in the experiment with OVCAR-4 ovarian; 22.5% in the experiment with SK-OV-3 ovarian. Besides, the growth is 51.3% in the experiment with IGROV1 ovarian; 10.9% in the experiment with OVCAR-3 ovarian; -12.6% (active) in the experiment with HS 578T breast; 45.6% with NCI/ADR-RES ovarian; 23.4% in the experiment with T-47D breast; 23.1% with BT-549 breast. For the same compound, the growth in the experiment with MDA-MB-435 melanoma was -27.3% (active); in the experiment with MCF7 breast, 3.49% (active); with HCT-116 colon, 9.65% (active); in the experiment on HCC-2998 colon it was -1.07% (active); with KM12 colon, 14.3%.
Turning to `CC(=O)c1c(C)[nH]c(-c2nc3ccc(N4CCN(C)CC4)cc3[nH]2)c1-c1ccc(OCC2CCOCC2)cc1`, the growth is 28.1% with SR leukemia; -2.05% (active) in the experiment with RPMI-8226 leukemia; 38% with OVCAR-8 ovarian; 43.8% with OVCAR-5 ovarian; 35.7% with OVCAR-4 ovarian; 13.5% with SK-OV-3 ovarian. Also, the growth in the experiment with IGROV1 ovarian was 16.2%; in the experiment with OVCAR-3 ovarian it was 30.7%; in the experiment on HS 578T breast, 19.5%; in the experiment on NCI/ADR-RES ovarian, 31.7%; with T-47D breast, 29.1%; in the experiment with BT-549 breast, 57.1%. Moreover, the growth was 23.5% in the experiment on MDA-MB-435 melanoma; 6.13% (active) with MCF7 breast; 19.8% in the experiment on HCT-116 colon; 31.7% in the experiment on HCC-2998 colon; 34.2% in the experiment with KM12 colon.
For `COc1ccc(/C=C(\C#N)c2cc3ccccc3n2C(C)=O)cc1`, the growth is 47.3% in the experiment on SR leukemia; 83.2% in the experiment with RPMI-8226 leukemia; 103% with OVCAR-8 ovarian; 104% in the experiment with OVCAR-5 ovarian; 96.5% in the experiment with OVCAR-4 ovarian; 107% in the experiment on SK-OV-3 ovarian. Besides, the growth with IGROV1 ovarian was 89.8%; with OVCAR-3 ovarian, 92.8%; in the experiment with HS 578T breast, 87.4%; in the experiment on NCI/ADR-RES ovarian, 55.6%; in the experiment on T-47D breast, 78.5%; in the experiment with BT-549 breast it was 82.6%. Moreover, the growth in the experiment with MDA-MB-435 melanoma is 9.69% (active); in the experiment with SW-620 colon, 59.5%; with HCT-116 colon, 81.1%; in the experiment with HCC-2998 colon, 81.2%; in the experiment on KM12 colon it was 57.1%.
Turning to `COc1cc2ncnc(Nc3ccc(Oc4ccnc(C)c4)c(C)c3)c2cc1NC(=O)CC1CCSS1` (stereo unspecified), the growth with SR leukemia is -37.6% (active); with RPMI-8226 leukemia it was -18.6% (active); in the experiment on OVCAR-8 ovarian, 25.4%; in the experiment on OVCAR-5 ovarian, 45.2%; in the experiment on OVCAR-4 ovarian it was 6.57% (active); with SK-OV-3 ovarian, -86.9% (active). The growth was 20.6% in the experiment on IGROV1 ovarian; -81.4% (active) with OVCAR-3 ovarian; -7.37% (active) with HS 578T breast; 31.9% with NCI/ADR-RES ovarian; -66% (active) with T-47D breast; -48.4% (active) with BT-549 breast. Further, the growth in the experiment with MDA-MB-435 melanoma is -33.4% (active); in the experiment on SW-620 colon, -33.7% (active); with HCT-116 colon it was -65.5% (active); in the experiment on HCC-2998 colon it was -88.6% (active); in the experiment on KM12 colon, -68.8% (active).
Regarding `Clc1ccccc1-c1nc(Nc2nc3ccccc3s2)nc(C(Cl)(Cl)Cl)n1`, the growth with SR leukemia is 79.6%; with RPMI-8226 leukemia, 10.1%; in the experiment with OVCAR-8 ovarian, 68.6%; with OVCAR-5 ovarian, 74.3%; in the experiment on OVCAR-4 ovarian, 64.6%; with SK-OV-3 ovarian, 56.8%. In addition, the growth in the experiment on IGROV1 ovarian is 54.3%; with OVCAR-3 ovarian it was 4.03% (active); with HS 578T breast, 70%; in the experiment with NCI/ADR-RES ovarian, 50.6%; in the experiment on T-47D breast, 38.7%; in the experiment on BT-549 breast it was 84.2%. Further, the growth in the experiment on MDA-MB-435 melanoma was 49%; with MCF7 breast, 32.6%; in the experiment on HCT-116 colon, 19.1%; with KM12 colon, 31.3%.
As to `Cc1ccc(N(CC(=O)Nc2ccc(S(=O)(=O)N3CCC(N4CCCC4)CC3)cc2)S(=O)(=O)c2ccc(Cl)cc2)cc1`, the growth in the experiment on SR leukemia is -29.5% (active); with RPMI-8226 leukemia, -3.71% (active); in the experiment with OVCAR-8 ovarian, 55.2%; in the experiment on OVCAR-5 ovarian, 88%; with OVCAR-4 ovarian, 49.2%; in the experiment on SK-OV-3 ovarian, 96.9%. The growth with IGROV1 ovarian is 51%; in the experiment on OVCAR-3 ovarian, -22.4% (active); in the experiment on HS 578T breast, 66%; with NCI/ADR-RES ovarian it was 70.2%; in the experiment with T-47D breast, -37.2% (active); with BT-549 breast it was 74.1%. Moreover, the growth was -87.6% (active) in the experiment with MDA-MB-435 melanoma; -46.8% (active) with SW-620 colon; -70.5% (active) in the experiment with HCT-116 colon; -48.9% (active) in the experiment on HCC-2998 colon; 24.5% in the experiment with KM12 colon.
In the case of `Cc1nn(-c2ccc(Cl)cc2)c(=O)n1CCn1cnc2ccccc21`, the growth in the experiment with SR leukemia was 104%; in the experiment on RPMI-8226 leukemia, 104%; in the experiment on OVCAR-8 ovarian, 112%; in the experiment on OVCAR-5 ovarian it was 99.9%; with OVCAR-4 ovarian, 118%; in the experiment on SK-OV-3 ovarian, 113%. Moreover, the growth was 102% in the experiment on IGROV1 ovarian; 111% with OVCAR-3 ovarian; 100% with HS 578T breast; 103% in the experiment with NCI/ADR-RES ovarian; 90.8% in the experiment with T-47D breast; 97.5% with BT-549 breast. The growth was 100% in the experiment with MDA-MB-435 melanoma; 95.5% in the experiment on MCF7 breast; 97.5% in the experiment on HCT-116 colon; 104% with HCC-2998 colon; 121% in the experiment on KM12 colon.
For `N#CC1=C(N)Oc2c(c(N)nn2-c2ccccc2)C1c1ccc(Cl)cc1Cl` (stereo unspecified), the growth was 97.3% with SR leukemia; 94.4% in the experiment with RPMI-8226 leukemia; 96.9% in the experiment with OVCAR-8 ovarian; 98.2% in the experiment on OVCAR-5 ovarian; 95.7% with OVCAR-4 ovarian; 92.5% with SK-OV-3 ovarian. Also, the growth in the experiment on IGROV1 ovarian is 101%; in the experiment with OVCAR-3 ovarian, 110%; in the experiment on HS 578T breast, 101%; in the experiment with NCI/ADR-RES ovarian, 100%; with T-47D breast it was 77.6%; in the experiment on BT-549 breast, 97.8%. The growth is 103% with MDA-MB-435 melanoma, 94.4% in the experiment with HCT-116 colon, 106% with HCC-2998 colon and 99.3% in the experiment with KM12 colon.
In the case of `O=C(CCCCCn1c2ccccc2c2c3c(c4c5ccccc5[nH]c4c21)C(=O)N(O)C3=O)N1CCOCC1`, the growth in the experiment on SR leukemia was 8.26% (active); in the experiment on RPMI-8226 leukemia, 14.9%; in the experiment on OVCAR-8 ovarian, 41.7%; with OVCAR-5 ovarian, 116%; with OVCAR-4 ovarian it was 64.5%; with SK-OV-3 ovarian, 70.4%. For the same compound, the growth was -26.5% (active) in the experiment on IGROV1 ovarian; 40.9% with OVCAR-3 ovarian; 66.5% in the experiment on HS 578T breast; 73.7% in the experiment with NCI/ADR-RES ovarian; 23.6% with T-47D breast; 60.3% with BT-549 breast. In addition, the growth in the experiment with MDA-MB-435 melanoma was 54.9%; with SW-620 colon, 56.4%; in the experiment on HCT-116 colon, 24.3%; in the experiment with HCC-2998 colon, 18.8%; in the experiment with KM12 colon it was 47.6%.
